# Data as given in PubChem BioAssay (EPA / NIEHS).
# Activity calls are given as the source filed them. How the source made its calls: active means hit-call score of the fitted dose curve at least 0.9, where 1 is the maximum; inactive means score below 0.9.
# Read-out: UDP glucuronosyltransferase (UGT1A1), UGT1A1 (gene 54658)
# Test: LTEA_HepaRG_UGT1A1: Life Technologies and Expression Analysis (LTEA) Assay for UDP glucuronosyltransferase (UGT1A1) using HepaRG (AID 2283538)
# Conditions: mRNA level, 48 h; actives raise or lower the signal
# Method: LTEA_HepaRG is a cell based, multiplexed-readout assay that uses HepaRG, a human liver cell line, with measurements taken at 48 hours after chemical dosing on a 96-well plate.LTEA_HepaRG_UGT1A1 is one of 102 assay component(s) measured in the LTEA HepaRG cell culture assay. It is a marker of Steatosis/NR mediated metabolism.Data from the assay component LTEA_HepaRG_UGT1A1 was analyzed into 1 endpoint. This assay endpoint, LTEA_HepaRG_UGT1A1, was analyzed with bidirectional fitting relative to DMSO as the negative control and baseline of activity. Using a type of inducible reporter, measures of mRNA induction for gain or loss-of-signal activity can be used to understand regulation of transcription factor activity. To generalize the intended target to other relatable targets, this assay endpoint is annotated to the transferase intended target family, where the subfamily is glucuronosyltransferase.
# A total of 1060 chemcials from the ToxCast library were tested in eight-point concentration-response experiments. Cell culture and cytotoxicity assays were conducted at Thermo Fisher Scientific's Custom Services facility (Madison, WI). A single lot of human HepaRG cells (Thermo Fisher Scientific, Frederick, MD) was used for the cell culture experiments. 96-well format collagen type I coated plates of human HepaRG cells were prepared using established methods. Briefly, cryopreserved HepaRG cells were thawed, plated at a density of approximately 100,000 cells/well in HepaRG Thaw, Plate, and General Purpose media (HPRG770, Thermo Fisher Scientific), and incubated for 48 hours. 0.5% DMSO was selected as vehicle control to balance the requisite need of DMSO in HepaRG cultures to maintain differentiation (for example, baseline metabolism, proportions of hepatocytes vs. cholangiocytes), while enabling further hepatic receptor pathway activation (for example, PXR and CAR) in response to chemical exposure. 48 hours after plating, the culture medium was replaced with HepaRG Serum-Free Incudtion Media. Cells were exposed to each test chemical in duplicate and maintained in CO2 incubators for another 48 hours. Chemical plates were thawed to room temperature and 200x concentrations of treatment groups were prepared. 8-point conentration-reponse curves were made with the highest exposure at 100 uM, followed by half-log dilutions, all in 0.5% DMSO. Each test plate contained variouse controls, induction positive controls (1mM phenobarbital), cytotoxicity positive controls ([…] aflatoxin B1), vehicle controls (0.5% DMSO), and total lysis controls (0.5% DMSO). Cell morphology images were taken using an Essen IncuCyte FLR automated microscope, with six 96-well plates imaged in about 24 minutes. Images were captured and exported and JPEG files. Spent culture media was transfered to black-well plates for the LDH assay, and remaining media was sorted at -80 C for later use. Cells were treated with RLT buffer and frozen until shipped for gene expression analysis. Total RNA was isolated from the cell suspension in 75 uL of Buffer RLT (Qiagen, Germantown, MD 20874) by Quintiles/Expression Analysis (Durham, NC) using a custom isolation procedure. Total RNA from each plate well was transferred to a preamplification plate. Fluidigm's 96.96 Dynamic ArrayTM (Fluidigm, Amsterdam, the Netherlands) technology was used for gene expression analyses by quantitative reverse transcription polymerase chain reaction (qRT-PCR, performed by Quintiles/Expression Analysis, Durham, NC)89. Standard TaqManTM Assays (Applied Biosystems/ThermoFisher Scientific, Foster City, CA) were used to assess the expression of 93 genes selected based on their selectivity and sensitivity to important hepatic receptors known to be modulated by environmental chemicals; importance in human hepatocyte functionality; and hepatotoxicity. […]
Compound,outcome,AC50
O=c1n(Cl)c(=O)n(Cl)c(=O)n1Cl,inactive,
COP(=S)(OC)Oc1ccc([N+](=O)[O-])c(C)c1,,11.5 µM (active)
Cc1cnc(C2=NC(C)(C(C)C)C(=O)N2)c(C(=O)O)c1 (stereo not given),inactive,
CCCC(=NOCC)C1=C(O)CC(CC(C)SCC)CC1=O (stereo not given),,50.2 µM (active)
CC1(C)C(C(=O)OC(C#N)c2cccc(Oc3ccccc3)c2)C1(C)C (stereo not given),,50 µM (active)
CNC(=O)Oc1cccc2ccccc12,,50 µM (active)
CN=C=S,inactive,
Nc1c(Cl)c(Cl)nc(C(=O)O)c1Cl,inactive,
CCOC(=O)C(C)OC(=O)c1cc(Oc2ccc(C(F)(F)F)cc2Cl)ccc1[N+](=O)[O-] (stereo not given),,8.94 µM (active)
Nc1cnn(-c2ccccc2)c(=O)c1Cl,,50 µM (active)
CC(C)N1C(=O)c2ccccc2NS1(=O)=O,inactive,
CC(C)(C)C(=O)C(Oc1ccc(Cl)cc1)n1cncn1 (stereo not given),,6.35 µM (active)
CC(C)Nc1nc(Cl)nc(NC(C)C)n1,,8.13 µM (active)
COC(=O)N(C(=O)N1CO[C@@]2(C(=O)OC)Cc3cc(Cl)ccc3C2=N1)c1ccc(OC(F)(F)F)cc1,,10 µM (active)
N#Cc1c(Cl)cccc1Cl,inactive,
COc1ccc(-c2ccccc2)cc1NNC(=O)OC(C)C,inactive,
COP(=O)(OC)O/C(C)=C/C(=O)N(C)C,inactive,
O=C1C2CC=CCC2C(=O)N1SC(Cl)(Cl)Cl (stereo not given),inactive,
CCOc1cc(C(C)(C)C)ccc1C1COC(c2c(F)cccc2F)=N1 (stereo not given),,8.48 µM (active)
O=C(O)c1c(Cl)ccc2cc(Cl)cnc12,inactive,

Compound,outcome,AC50
CS(=O)(=O)c1cc(C(F)(F)F)ccc1C(=O)c1cnoc1C1CC1,inactive,
CCC(C)n1c(=O)[nH]c(C)c(Br)c1=O (stereo not given),,5.95 µM (active)
Nc1c(Cl)c(F)nc(OCC(=O)O)c1Cl,inactive,
CC(C)=CC1C(C(=O)OCc2coc(Cc3ccccc3)c2)C1(C)C (stereo not given),,39.4 µM (active)
N#Cc1c[nH]cc1-c1cccc2c1OC(F)(F)O2,,34.3 µM (active)
CC(C)N1C(=O)N(c2ccccc2)CSC1=NC(C)(C)C,,88.8 µM (active)
COCC(C)N(C(=O)CCl)c1c(C)csc1C (stereo not given),,22.2 µM (active)
CCOP(=S)(OCC)Oc1nc(Cl)n(C(C)C)n1,,12.5 µM (active)
CCOc1nc(F)cc2nc(S(=O)(=O)Nc3c(Cl)cccc3Cl)nn12,inactive,
CC1(C)CCC(=Cc2ccc(Cl)cc2)C1(O)Cn1cncn1 (stereo not given),,5.72 µM (active)
COC(=O)c1c(C(F)F)nc(C(F)(F)F)c(C2=NCCS2)c1CC(C)C,,5.73 µM (active)
O=C(Nc1ccccc1-c1ccc(Cl)cc1)c1cccnc1Cl,inactive,
C=C(C)CN(CC)c1c([N+](=O)[O-])cc(C(F)(F)F)cc1[N+](=O)[O-],,50 µM (active)
Clc1cccc(C(Cl)(Cl)Cl)n1,,50 µM (active)
C=CCOC(=O)C(C)(C)OC(=O)c1cc(-n2c(=O)cc(C(F)(F)F)n(C)c2=O)ccc1Cl,,23.1 µM (active)
COC(=O)NS(=O)(=O)c1ccc(N)cc1,inactive,
Cc1nc(N(C)C)nc(OC(=O)N(C)C)c1C,,13.9 µM (active)
CN/C(=N\[N+](=O)[O-])NCc1cnc(Cl)s1,,50 µM (active)
COCC(=O)N(c1c(C)cccc1C)C(C)C(=O)OC (stereo not given),inactive,
CCN(CC)C(=O)C(C)Oc1cccc2ccccc12 (stereo not given),,12.9 µM (active)
